Tests used:
Assay in all cases: Peg3 promoter luciferase inhibitors, potency, dose response, cell-based, HeLa, CREF/GAPDH counter-screen panel (AID 624167)
PEG-3 [1] = biological target: PEG-3 (UniProt Q6IN02); settings: CREF/GAPDH counter-screens; HeLa PEG-Prom luciferase reporter, overnight, run 1, dose range 1, at 100 µM (top of the series) unless noted
PEG-3 [2] = biological target: PEG-3 (UniProt Q6IN02); settings: CREF/GAPDH counter-screens; HeLa PEG-Prom luciferase reporter, overnight, run 2, dose range 1, at 100 µM (top of the series) unless noted
Rat fibroblasts (CREF) [3] = settings: CREF/GAPDH counter-screens; run 1, dose range 1, at 100 µM (top of the series)
Rat fibroblasts (CREF) [4] = settings: CREF/GAPDH counter-screens; run 2, dose range 1, at 100 µM (top of the series)

Chain of PEG-3 (Q6IN02 whole entry, looked up): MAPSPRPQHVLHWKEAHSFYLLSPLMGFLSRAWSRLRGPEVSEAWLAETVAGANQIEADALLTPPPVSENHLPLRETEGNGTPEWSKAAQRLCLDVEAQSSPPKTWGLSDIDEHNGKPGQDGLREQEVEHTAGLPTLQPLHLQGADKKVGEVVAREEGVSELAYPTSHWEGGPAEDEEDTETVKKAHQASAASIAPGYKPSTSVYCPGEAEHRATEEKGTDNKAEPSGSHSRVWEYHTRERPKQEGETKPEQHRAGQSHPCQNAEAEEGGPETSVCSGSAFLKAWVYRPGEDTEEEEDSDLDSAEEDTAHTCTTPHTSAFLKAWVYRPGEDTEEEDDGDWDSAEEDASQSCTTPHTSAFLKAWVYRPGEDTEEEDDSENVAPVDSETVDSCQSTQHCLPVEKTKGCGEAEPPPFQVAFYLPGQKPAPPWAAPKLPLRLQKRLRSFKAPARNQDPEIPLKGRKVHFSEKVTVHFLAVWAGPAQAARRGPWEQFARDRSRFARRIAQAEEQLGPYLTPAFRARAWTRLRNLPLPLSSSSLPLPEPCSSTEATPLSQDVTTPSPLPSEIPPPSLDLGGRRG

Row | Structure (SMILES) | inhibition (PEG-3 [1]) [%] | inhibition (PEG-3 [2]) | inhibition (Rat fibroblasts (CREF) [3]) [%] | inhibition (Rat fibroblasts (CREF) [4]) [%]
1 | O=C(Nc1cccc(S(=O)(=O)N2CCOCC2)c1)c1ccc2c(=O)n3c(nc2c1)CCCCC3 | 96.5 | 98% |  | 
2 | COc1ccc(C2c3ccc4ccccc4c3Oc3ncn(CCCO)c(=N)c32)cc1 (stereo unspecified) | 102 | 101% |  | 
3 | CC(=O)N1CCN(c2cc(-c3ccccc3)nc3cc(-c4cccc(Cl)c4)nn23)CC1 | 101 | 95.5% |  | 
4 | CCCc1ccc(C(=O)O/N=C(\N)c2ccccn2)cc1 | 99.7 | 102% |  | 
5 | CCc1ccc2c(c1)Sc1ccccc1CC2N1CCN(C)CC1 (stereo unspecified) | 102 | 102% |  | 
6 | COc1ccc(/C=C/C(=O)c2ccc3c4c(cccc24)CC3)cc1OC | 101 | 102% |  | 
7 | COc1cccc(NC(=O)CN(C)C(=O)c2cccnc2Nc2cccc(C(F)(F)F)c2)c1 | 102 | 102% |  | 
8 | COc1cc(C(=O)/C=C/c2cccnc2)c([N+](=O)[O-])cc1OC | 102 | 99.8% |  | 
9 | CN(C)CCNC(=O)c1sc2nc(-c3ccccc3)cc(C(F)(F)F)c2c1N | 102 | 102% |  | 
10 | O=C(Nc1ccccc1)c1nc[nH]c1C(=O)NCCCCNC(=O)c1[nH]cnc1C(=O)Nc1ccccc1 | 22.3 | 59.3% |  | 
11 | COc1ccc(CC(N)c2csc(NC(=O)Nc3cc(OC)ccc3OC)n2)cc1 (stereo unspecified) | 94.3 | 98.7% |  | 
12 | O=C(CCCN1C(=O)/C(=C/c2cccc(Br)c2)SC1=S)Nc1cccnc1 | 101 | 96.5% |  | 
13 | O=C1CSC(=S)N1Cc1cccnc1 | 96.9 | 101% |  | 
14 | CC(C)CC(NS(=O)(=O)OCC(Cl)(Cl)Cl)c1ccccc1 (stereo unspecified) | 97.2 | 99.4% |  | 
15 | COc1ccccc1NC(=O)c1cc(-c2cc(OC)c(OC)c(OC)c2)nc2ccccc12 | 47.9 | 50.1% [run 2, dose range 1, at 50 µM] |  | 
16 | OCCNCc1cc(Br)ccc1OCc1ccc(Cl)cc1Cl | 101 | 101% |  | 
17 | CN=c1sc2c(n1C)C(=O)c1ccccc1C2=O | 101 | 98.9% | 97.8 | 98.9
18 | CC(=O)NC(c1ccc(Cl)cc1Cl)c1ccc2cccnc2c1O (stereo unspecified) | 96.5 | 96.7% | -0.0688 | 0.461
19 | CS(=O)(=O)c1ccc(-c2cn3cc(C(=O)O)ccc3n2)cc1 | 82.1 | 57.2% | 71 | 66.8

Row | Structure (SMILES) | inhibition (PEG-3 [1]) [%] | inhibition (PEG-3 [2]) | inhibition (Rat fibroblasts (CREF) [3]) [%] | inhibition (Rat fibroblasts (CREF) [4]) [%]
20 | Cc1c(C(=O)N2CCN(c3ccc(F)cc3)CC2)sc2ncnc(N3CCN(c4ccccn4)CC3)c12 | 67.2 | 77.6% |  | 
21 | COc1ccccc1CN(C)C(=O)c1cc(-c2cc(OC)c(OC)c(OC)c2)nc2ccccc12 | 83.8 | 84.7% |  | 
22 | CC(C)(C)c1ccc(OCCCNCc2ccccc2)cc1 | 99.8 | 98% |  | 
23 | CCOC(=O)c1c(NC(=O)COc2ccccc2F)sc2c1CC(C)(C)NC2(C)C | 89.1 | 102% |  | 
24 | COc1ccc(-n2cc(CNC3CCN(C)CC3)c(-c3cccc(F)c3)n2)cc1 | 100 | 101% |  | 
25 | CCC(=O)NC(c1cccs1)c1cc(Cl)c2cccnc2c1O (stereo unspecified) | 100 | 99.5% | 38.2 | 97.6
26 | CN(C)CCNc1ncnc2c1sc1nc(N3CCOCC3)c3c(c12)CC(C)(C)SC3 | 98 | 101% |  | 
27 | Oc1[nH]c2ccc(Br)cc2c1N=NC(=S)N1CCOCC1 | 102 | 99% | 30.5 | 99.1
28 | CC(C)CC1C(=O)N(Cc2cn(Cc3ccco3)nn2)CCS(=O)(=O)N1Cc1ccc(-c2ccc(F)cc2)cc1 (stereo unspecified) | 39 | 30.4% | 96.8 | 100
29 | COc1ccc(-c2oc3ccc(-c4cc(OC)c(OC)c(OC)c4)cc3c2C#Cc2ccccn2)cc1 | 26.8 | 53.3% |  | 
30 | CCCOC(=O)c1cccc(Nc2nc(-c3cccnc3)nc3ccccc23)c1 | 99 | 101% |  | 
31 | CCCCN(C)C(=O)c1ccc(Nc2nc(C(N)CCc3ccccc3)cs2)nc1 (stereo unspecified) | 98.6 | 94.6% |  | 
32 | Cc1ccccc1OCC(=O)Nc1cccc(C(=O)O)c1 | 99.1 | 95.1% | 95.9 | 68.4
33 | Cc1ccc(-n2[nH]c(=O)c(-c3ccccn3)c2C)cc1 | 94.8 | 90.3% | 86.5 | 87.2
34 | Cc1nc2c(OCc3ccc(OC(F)F)cc3)cccn2c1N(C)C(=O)CCC1CCCC1 | 95.4 | 99.7% |  | 
35 | COc1cccc(NC(=O)Nc2cccc(C(=O)O)c2)c1 | 87 | 81.3% |  | 
36 | CC(=O)c1ccc(Nc2nc(C(N)Cc3ccc(Cl)cc3)cs2)cc1 (stereo unspecified) | 99.5 | 98.2% |  | 
37 | O=[N+]([O-])c1nn(-c2ccc3c(c2)OCCO3)n(O)c1=Nc1ccc(Cl)cc1 | 48.4 | 73.7% | 13.6 | 8.03
38 | COc1ccc(-n2c(O)c(/C=N/Nc3nc(C)cc(C)n3)c3ccccc3c2=O)cc1OC | 57.2 | 63.9% | 80.4 | 68.5

Reference: PubChem BioAssay
